{"source": "PubChem BioAssay (EPA / NIEHS)", "note": "Active and inactive are the calls of the source. Rule for the calls: active = hit-call score of the fitted dose curve at least 0.9, where 1 is the maximum; inactive = score below 0.9."}
{"test": "ATG_VDRE_CIS: Attagene CIS-FACTORIAL HepG2 Assay for human Vitamin D Receptor Element (VDRE) (AID 2282968)", "settings": "HepG2 VDRE cis-reporter transcription, actives raise or lower the signal", "method": "ATG_CIS is a cell-based, multiplexed-readout assay that uses HepG2, a human liver cell line, with measurements taken at 24 hours after chemical dosing in a 24-well plate.ATG_VDRE_CIS is one of 52 assay component(s) measured or calculated from the ATG_CIS assay. It is designed to make measurements of mRNA induction, a form of inducible reporter, as detected with fluorescence intensity signals by Reverse transcription polymerase chain reaction (RT-PCR) and Capillary electrophoresis technology.Data from the assay component ATG_VDRE_CIS was analyzed into 1 assay endpoint. This assay endpoint, ATG_VDRE_CIS, was analyzed with bidirectional fitting relative to DMSO as the negative control and baseline of activity. Using a type of inducible reporter, measures of mRNA for gain or loss-of-signal activity can be used to understand the reporter gene at the transcription factor-level as they relate to the gene VDR. Furthermore, this assay endpoint can be referred to as a primary readout, because this assay has produced multiple assay endpoints where this one serves a reporter gene function. To generalize the intended target to other relatable targets, this assay endpoint is annotated to the nuclear receptor intended target family, where the subfamily is non-steroidal.\nHuman liver HepG2 cells are transiently transfected with multiple reporter transcription units (MRTUs) in 6-well plates using FuGene 6 reagent (Roche; 3 ml FuGene/1 mg DNA). The MRTU constructs are regulated by a cis-regulating element (promoter). […] A major difference between the CIS and TRANS system is that in CIS activities of endogenous TFs are measured, whereas the TRANS assay evaluates changes in activities of exogenous, chimeric NR-Gal4 proteins. […] At the end of 24 hour incubation, total RNA was isolated using TriZol reagent (Invitrogen). The isolated RNA is then reverse-transcribed using oligo(dT) primer and Mo-MLV reverse transcriptase (Invitrogen) with DNAse I (Ambion) treatment for 30 min. The one-tenth of the produced cDNA was amplified by PCR using Taq DNA polymerase (Invitrogen) and two reporter sequence-specific primers. The PCR products were fluorescently labeled by primer extension with 6-arboxyfluorescein (6-FAM) 5'-labeled reporter sequence-specific primer (2 min at 95 C, 20 s at 68 C and 10 min at 72 C) and these products were digested with 5U of HpaI (New England Biolabs) for 2h at 37 C. The fragments were purified using Qiaquick PCR columns (Qiagen), analyzed on an ABI 3130xL genetic analyzer (Applied Biosystems) with peak positions identified by using a set of X-rhodamine (ROX)-labeled MapMarker1000 molecular weight standards (BioVentures). The raw capillary electrophoresis data was processed using Attagraph software (Attagene)."}
{"smiles": "CCCCCCC(=O)OCC", "outcome": "inactive"}
{"smiles": "C[Si]1(C)O[Si](C)(C)O[Si](C)(C)O[Si](C)(C)O1", "outcome": "inactive"}
{"smiles": "CCc1c(C(=O)NN2CCCCC2)nn(-c2ccc(Cl)cc2Cl)c1-c1ccc(Br)cc1", "AC50": "1.38 µM (active)"}
{"smiles": "O=c1c(O)c(-c2ccc(O)c(O)c2)oc2cc(O)cc(O)c12", "outcome": "inactive"}
{"smiles": "Cc1ccc(Cl)cc1", "outcome": "inactive"}
{"smiles": "CCCCCCCCCCCC(=O)OC", "outcome": "inactive"}
{"smiles": "Nc1nc(N)c2nc(CNc3ccc(C(=O)N[C@@H](CCC(=O)O)C(=O)O)cc3)cnc2n1", "outcome": "inactive"}
{"smiles": "CN1CCCC1=O", "outcome": "inactive"}
{"smiles": "CCCCCCCC=O", "outcome": "inactive"}
{"smiles": "CC(C)(C)c1cc(O)c(C(C)(C)C)cc1O", "AC50": "32 µM (active)"}
{"smiles": "Nc1ccccc1N", "AC50": "34.8 µM (active)"}
{"smiles": "O=C(O)CCCCC(=O)O", "outcome": "inactive"}
{"smiles": "CC1=C(/C=C/C(C)=C/C=C/C(C)=C/CO)C(C)(C)CCC1", "AC50": "1.85 µM (active)"}
{"smiles": "CC1(C)NC(=O)NC1=O", "outcome": "inactive"}
{"smiles": "CCOC(=O)C(C)(C)Oc1ccc(Cl)cc1", "outcome": "inactive"}
{"smiles": "COc1ccc(S(=O)(=O)N2C(=O)[C@@](c3ccccc3OC)(N3C[C@H](O)C[C@H]3C(=O)N(C)C)c3cc(Cl)ccc32)c(OC)c1", "AC50": "19.8 µM (active)"}
{"smiles": "CNC(=O)[C@H]1O[C@@H](n2cnc3c(NCc4cc(Cl)ccc4OCc4cc(C)no4)ncnc32)[C@H](O)[C@@H]1N", "outcome": "inactive"}
{"smiles": "CCCCCCCCCCCCCO", "outcome": "inactive"}
{"smiles": "CCCCN(CCCC)CCCC", "outcome": "inactive"}
{"smiles": "Cc1ccc(C(C)C)c(O)c1", "outcome": "inactive"}
{"smiles": "CN1CCN(Cc2cc(-c3ccc4[nH]c(=O)oc4c3)co2)[C@@H](c2ccc(F)cc2)C1", "AC50": "27.4 µM (active)"}
{"smiles": "NCC1(Cc2noc(=O)[nH]2)CCCCC1", "outcome": "inactive"}
{"smiles": "CC(=O)OCCOCCOCCOC(C)=O", "outcome": "inactive"}
{"smiles": "C1CCC(SSC2CCCCC2)CC1", "outcome": "inactive"}
{"smiles": "O=c1[nH]cc(F)c(=O)[nH]1", "outcome": "inactive"}
{"smiles": "CCOc1ccc2c(c1)C(C)=CC(C)(C)N2", "AC50": "38.2 µM (active)"}
{"smiles": "Cc1c(C(=O)O)c(O)cc2c1C(=O)c1c(O)c([C@@H]3O[C@H](CO)[C@@H](O)[C@H](O)[C@H]3O)c(O)c(O)c1C2=O", "outcome": "inactive"}
{"smiles": "CNCc1cc(F)ccc1Oc1ccc(Cl)c(Cl)c1", "outcome": "inactive"}
{"smiles": "Cc1ccc(C)c(C)c1", "outcome": "inactive"}
{"smiles": "Cc1cccc([N+](=O)[O-])c1C", "outcome": "inactive"}
{"smiles": "CCCCC(CC)COC(=O)CC(C(=O)OCC(CC)CCCC)S(=O)(=O)O", "note": "(stereo not given)", "outcome": "inactive"}
{"smiles": "COc1cc(/C=C/C(=O)CC(=O)/C=C/c2ccc(O)c(OC)c2)ccc1O", "AC50": "33.4 µM (active)"}
{"smiles": "Cc1ccc(C)c(O)c1C", "outcome": "inactive"}
{"smiles": "CCCCOC(=O)CCCCCCCCC(=O)OCCCC", "outcome": "inactive"}
{"smiles": "NS(=O)(=O)c1cc2c(cc1Cl)NCNS2(=O)=O", "AC50": "4.41 µM (active)"}
{"smiles": "OC[C@@H](O)[C@@H](O)[C@H](O)[C@H](O)CO", "outcome": "inactive"}
{"smiles": "Cc1cc(=O)[nH]c(=S)[nH]1", "outcome": "inactive"}
{"smiles": "COc1cc(S(=O)(=O)O)c(C)cc1N=Nc1c(O)ccc2cc(S(=O)(=O)O)ccc12", "outcome": "inactive"}
{"smiles": "CCOC(=O)CCC(=O)OCC", "outcome": "inactive"}
{"smiles": "COc1cc(-c2nc(NC(=O)c3cc4cc(C)cc(C)c4n3CC(=O)O)sc2CCC2CCCCC2)c(OC)cc1Cl", "AC50": "7.46 µM (active)"}
